TbPYK inhibitor = T. brucei pyruvate kinase inhibition. AID 624173. 0.12% of 410,000 active. Potency, µM (titrated, usually from 76.8 µM), actives largely listed as inhibitors. TbPYK enzyme, Kinase-Glo Plus ATP luminescence, 45 min; note: nearly all actives have a fitted effect of over 50% in size
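In this concentration-response screen, enzyme-free wells defined baseline while DMSO plates tracked drift. Each reaction combined TbPYK, substrate, compound and 130 uM ADP for 45 min at room temperature. Kinase-Glo Plus luminescence gave the signal.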
Sm TGR block = S. mansoni TGR enzyme inhibition. Q962Y6. purified TGR, DTNB reduction, TNB absorbance 405 nm. Potency, µM (series often up to 114 µM), most hits filed as inhibitors. 3% of 360,000 active; note: nearly all actives have a fitted effect of over 60% in size
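TGR 20 nM + NADPH 100 uM (dispensed conc.), cpd preinc 15 min RT; start with NADPH (500 uM addition) then DTNB (15 mM addition). Kinetic TNB absorbance, 405 nm filter. Four-parameter Hill fit across titration.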
RE007 growth inh = less growth of the S. pombe RE007 Vpr strain. S. pombe RE007 Vpr strain, BacTiter-Glo ATP luminescence, 24 h. Potency, µM (doses to about 92.2 µM), actives largely listed as inhibitors. 0.21% of 360,000 active. AID 651644; active = well fitted falling curve with a large enough effect; inconclusive = small, poorly fitted or top-dose-only effect; inactive = no such curve, though single readings can be large or run the other way; note: nearly all actives have a fitted effect of over 50% in size
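Fission yeast RE007 carrying one integrated HIV-1 vpr copy, seeded at OD 0.01 in PMG+AL medium with 23 nL pinned compound. Grown 24 h at 30 degrees; viability read by BacTiter-Glo luminescence after 5 min.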
AMA1 RON2 block = inhibitors of Plasmodium falciparum AMA1-RON2 interaction | 0.2% of 360,000 active | AID 720542 | AlphaScreen AMA1-biotinylated RON2 peptide binding | Potency, µM (doses to about 58.2 µM), usual class: inhibitors; note: nearly all actives have a fitted effect of over 45% in size
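AMA1 (3D7) with his tag at 25 nM final met compounds first, then biotinylated RON2 peptide at 25 nM; detection used donor plus acceptor beads, 10 µg/mL apiece, read by AlphaScreen after 30 min at room temperature.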
LmPK inhibitor = inhibitors of Leishmania mexicana pyruvate kinase; Q27686; purified LmPK, Kinase-Glo ATP luminescence, 1 h; Potency, µM (series often up to 57.5 µM), hits mostly inhibitors; 0.37% of 290,000 active; AID 1721
Target sequence (Q27686 whole entry, looked up): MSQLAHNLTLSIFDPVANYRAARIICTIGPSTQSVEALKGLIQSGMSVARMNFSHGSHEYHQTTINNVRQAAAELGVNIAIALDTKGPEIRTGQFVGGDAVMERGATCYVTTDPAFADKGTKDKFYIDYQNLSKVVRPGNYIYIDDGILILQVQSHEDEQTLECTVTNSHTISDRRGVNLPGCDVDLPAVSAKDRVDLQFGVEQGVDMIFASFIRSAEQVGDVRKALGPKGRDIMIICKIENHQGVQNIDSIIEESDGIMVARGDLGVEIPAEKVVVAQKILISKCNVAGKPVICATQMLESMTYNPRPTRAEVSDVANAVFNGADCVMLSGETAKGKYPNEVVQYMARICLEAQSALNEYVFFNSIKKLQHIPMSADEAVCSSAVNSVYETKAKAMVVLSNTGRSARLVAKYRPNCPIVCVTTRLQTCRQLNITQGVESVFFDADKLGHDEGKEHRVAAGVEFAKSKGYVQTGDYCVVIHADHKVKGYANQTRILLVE
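Screened at intermediate enzyme activity to detect both inhibitors and activators: LmPK at 0.1 nM, with a 0.5 nM enzyme column as activation reference. PEP 0.5 mM, ADP 0.1 mM; ATP detected by luminescence after 1 h.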
Hits are given with their value; – = inactive; ? = inconclusive; · = no result given; [ ] = another dose, or the depositor's remark. Only some compounds are listed: those with a hit (about 3.2% of all), similar ones and a draw of the others. Unless noted, calls come from the whole dose curve; as a rule, active = well fitted curve in the direction sought with a large enough effect; inconclusive = small, poorly fitted or top-dose-only effect, or another doubt; inactive = no such curve, though single readings can be large; an effect the other way counts as inactive or inconclusive.

SMILES	TbPYK inhibitor	Sm TGR block	RE007 growth inh	AMA1 RON2 block	LmPK inhibitor
COc1ccc(OC)c(NC(=O)c2ccc3c(c2)c(C)c(C)n3Cc2ccc(F)cc2)c1	–[15.4 µM]	–	·	·	·
C[C@]12O[C@H](C[C@]1(O)CO)n1c3ccccc3c3c4c(c5c6ccccc6n2c5c31)CNC4=O	–	·	·	·	·
Cc1ccc2cc(CCl)c(Cl)nc2c1	–	25µM	–	?	–
CN1CCN(C=Nc2nc3ccccc3nc2N2CCCC2)CC1	–	32µM	–	–	–
COc1ccc(CC(=O)NCC(c2cccs2)S(=O)(=O)c2ccc(F)c(C)c2)cc1 (stereo not drawn)	–	–	·	·	·
Cc1ccc(CCNC(=O)CCn2nc(-c3ccc(Cl)cc3)ccc2=O)cc1	–	–	·	·	·
COc1ccccc1N1CCN(Cc2ccc(Br)cc2)CC1	–	35µM	–	–	–
O=C(O)/C=C/C(=O)Nc1ccccc1SC(F)(F)C(F)(F)C(F)(F)F	–	45µM	–	–	–
O=C(NCc1ccco1)c1cccc(NC(=O)c2ccco2)c1	?	44.7µM	–	–	–
O=C(OCn1ncc(Br)c(Br)c1=O)c1c(F)cccc1F	·	0.562µM	·	·	–
COc1ccccc1N1CCN(c2ncnc3c2nnn3C)CC1	–	–	·	·	·
Cc1[nH]c2ccccc2c1C(C[N+](=O)[O-])c1cccs1 (stereo not drawn)	–	–	–	–	–
CC(=O)Cn1ncc(Br)c(Br)c1=O	–	·	–	–	–
CC(c1ccc(F)cc1)n1c(-c2ccc3ccccc3n2)n[nH]c1=S (stereo not drawn)	–	–	–	–	11µM
COc1ccccc1N1CCN(C2CC(=O)N(c3cccc(Cl)c3)C2=O)CC1 (stereo not drawn)	–	40µM	?	–	–
CC1CCN(CC(=O)c2ccccc2Cl)CC1	–	–	–	–	–
CC1(N2CCCCC2)CC2(O)C(=[N+]1[O-])CCC/C2=N\O (stereo not drawn)	–	50µM	–	–	–
CCOC(=O)C1CCCN(C(=O)c2ccc(CNS(=O)(=O)c3ccc(C)cc3)cc2)C1 (stereo not drawn)	–	–	–	–	–
Fc1cccc(CSc2ccc(-c3ccco3)nn2)c1	–	32µM	–	–	–
Cc1csc(/C(=N/OC(=O)c2ccco2)C(N)=O)n1	–	4µM	–	–	–
CS(=O)(=O)c1nc(-c2cccs2)cc(C(F)(F)F)n1	·	7.9µM	·	·	–
Cc1ccc(NC(=O)c2c(Nc3ccccc3C)sc(C(=O)c3ccccc3)c2N)cc1	–	–	·	·	·
COc1cc(NC(=O)CCS(=O)(=O)c2nc(-c3cccs3)cc(C(F)(F)F)n2)cc(OC)c1OC	–	?	·	·	·
Cc1ccccc1CC1(CO)CCCN(C(=O)c2ccoc2)C1 (stereo not drawn)	–	·	–	–	·
CCC(=O)N1CCc2cc(S(=O)(=O)CCC(=O)N3CCN(c4cccc(C)c4)C(C)C3)ccc21 (stereo not drawn)	–	–	·	·	·
SMILES	TbPYK inhibitor	Sm TGR block	RE007 growth inh	AMA1 RON2 block	LmPK inhibitor
COC1(NC(=O)c2ccccc2)C(C)=CC(=O)C=C1C	–	25µM	–	–	–
COc1cc2c(cc1OC)C(c1ccc(F)cc1)N(c1ccc(F)cc1)C(=O)C2 (stereo not drawn)	–	–	·	·	·
COc1cccc(OC)c1-c1cc(C(=O)NC2(C(=O)O)C3CC4CC(C3)CC2C4)nn1-c1ccnc2cc(Cl)ccc12 (stereo not drawn)	–	·	·	·	·
CN(Cc1cnccn1)C(=O)CC1C(=O)NCCN1Cc1ccc(F)cc1Cl (stereo not drawn)	–	–	–	–	–
Cc1cc(C)n(-c2ccc(NN=C(C#N)C#N)cc2)n1	–	32µM	–	–	–
COCc1nn2cc(-c3ccc(C)cc3)nc2s1	–	–	·	·	·
COc1cc(-c2cc(OC)c3c(C)oc(C)c3c(=O)c2)ccc1OC(=O)c1cccc(Cl)c1	–	–	·	·	·
Cc1ccc(Sc2c(C)nn(C(=O)c3ccc(Br)cc3)c2C)cc1	–	–	·	·	·
COc1ccc(-n2c(Cc3cccn3C)nnc2SCC(=O)NCc2ccco2)cc1	–	56.2µM	–	–	–
O=C1C(Cl)=CC(=Nc2ccc(O)cc2)C=C1Cl	?	0.89µM	–	–	·

Screens from PubChem.
